D3 antag – antagonists of human D3 dopamine receptor; P35462; D3R cells, DiscoveRx beta-arrestin luminescence, antagonist mode; active compounds read low; max response, negative = inhibition, %; actives 2.5% (n = 360,000); AID 652054; in the data active means max response below about -50%; inconclusive means no clear call, values can overlap the other calls; further: on the % scale 0 is the no-effect control and ±100 the full control effect
Target sequence (P35462 whole entry, looked up): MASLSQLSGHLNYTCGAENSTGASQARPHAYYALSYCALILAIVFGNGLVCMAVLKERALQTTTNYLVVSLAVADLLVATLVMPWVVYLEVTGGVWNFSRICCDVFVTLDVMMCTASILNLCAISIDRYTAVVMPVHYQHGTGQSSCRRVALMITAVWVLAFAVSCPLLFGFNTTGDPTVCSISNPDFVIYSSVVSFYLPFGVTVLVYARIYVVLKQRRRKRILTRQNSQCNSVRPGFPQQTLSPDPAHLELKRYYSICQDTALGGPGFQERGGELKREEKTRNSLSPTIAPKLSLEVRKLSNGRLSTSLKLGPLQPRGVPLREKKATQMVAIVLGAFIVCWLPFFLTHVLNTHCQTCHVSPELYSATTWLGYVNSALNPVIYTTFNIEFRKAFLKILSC
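Cells plated overnight at 1500 cells/well, then exposed to library compounds with dopamine controls for 90 minutes at 37 degrees C. DiscoveRx reagent added for 30–60 minutes at room temperature; luminescence read, quantitative HTS format.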
TDP1 cell CPT – growth inhibition of DT40 Tdp1-/-;hTDP1 cells with camptothecin (screen for TDP1 inhibitors); chicken DT40 Tdp1-/-;hTDP1 cells + 20 nM CPT, ATP luminescence, 48 h; Potency, µM (highest dose often 46.2 µM), without a hit: top-dose activity change, negative = growth inhibition, usual class: inhibitors; actives 12% (n = 420,000); AID 686979; further: potency means the concentration at half of the fitted maximal effect; on the % scale 0 is the no-effect control and ±100 the full control effect; nearly all actives have a fitted effect of over 55% in size
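Chicken DT40 Tdp1-/- cells complemented with human TDP1, 400 cells/well, exposed to compounds plus 20 nM camptothecin for at least 48 h at 37 C; viability read as ATP content by CellTiter-Glo luminescence.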
DT40 TDP1 no CPT – qHTS for Inhibitors of human tyrosyl-DNA phosphodiesterase 1 (TDP1): qHTS in cells in absence of CPT. DT40 Tdp1-/- hTDP1 cells, no CPT, ATP luminescence, 48 h. Potency, µM (doses to about 46.2 µM), inactives show at the highest dose activity change, negative = growth inhibition, hits mostly inhibitors. actives 15% (n = 420,000). AID 686978, 2013; further: potency means the concentration at half of the fitted maximal effect; on the % scale 0 is the no-effect control and ±100 the full control effect; nearly all actives have a fitted effect of over 55% in size
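A cellular qHTS used chicken DT40 cells lacking endogenous Tdp1 but carrying stably transfected human TDP1. Compounds were applied without camptothecin, and cell growth kinetics were judged by ATP-dependent luminescence after ≥48 hr.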
IL-1B inflam inh – inflammasome signaling inhibition, IL-1 beta readout; THP-1 LPS/ATP IL-1B secretion, AlphaLISA, 16 h; active compounds read low; activity change, % at 57.5 µM; actives 4.7% (n = 360,000); AID 743279; in the data active means activity change below about -50%; inconclusive means mostly about -30% to -49%; further: on the % scale 0 is the no-effect control and ±100 the full control effect
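Secreted IL-1B measured by AlphaLISA bead assay after 16 h compound exposure of THP-1 cells; compounds (final up to 57.5 uM) added 1 h before LPS (250 ng/mL) and ATP (1.25 mM) stimulation; lower signal means less secretion.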
ClpP mod – qHTS Assay for Activators of ClpP; actives 1.9% (n = 340,000); Potency, µM (doses to about 57.5 µM), for inactives: top-dose activity change, negative = active; purified B. subtilis ClpP, FRET peptide cleavage, 20 min; ATP-dependent Clp protease proteolytic subunit (Bacillus subtilis (strain 168)), P80244; active means well fitted falling curve with a large enough effect; inconclusive means small, poorly fitted or top-dose-only effect; inactive means no such curve, though single readings can be large or run the other way; further: potency means the concentration at half of the fitted maximal effect; the source files actives as falling curves though it sought activators and does not explain the sign; nearly all actives have a fitted effect of over 65% in size
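Buffer: 100 mM Tris/HCl pH8, 100 mM KCl, 0.05% low protease BSA, 2.5% glycerol, 0.01% Tween-20. ClpP 10 microg/mL final; 20 min RT; delta FRET normalized to ADEP and DMSO controls.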
DRD3 agonist – agonists of human D3 dopamine receptor; P35462; D3R DiscoveRx beta-arrestin cells, luminescence, 90 min; actives 0.58% (n = 410,000); max activation, %; in the data active means max activation above about 30%; further: 0% is about no effect
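Agonist mode: compounds and dopamine controls were applied to plated cells for 90 min at 37 degrees C after an overnight attachment at 1500 cells/well. Luminescent read-out followed 30 - 60 minutes at room temperature with DiscoveRx detection reagent.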
Starred values were filed as active, the others as inactive. Most compounds without a hit are left out; they make up all but 21% or so of the library. Unless noted, the call rests on the fitted dose curve; in most records, active means well fitted inhibition curve with a large enough effect; inconclusive means small, poorly fitted or top-dose-only effect; inactive means flat fitted curve, though single readings scatter.

Cc1ccc(-c2cc3nc(C)cc(NCc4ccco4)n3n2)cc1 was read as D3 antag 10, TDP1 cell CPT -24%, DT40 TDP1 no CPT -27%, IL-1B inflam inh 6, ClpP mod 28µM* and DRD3 agonist 16.
For CCC(C)NC(=S)N(CCc1ccccc1)Cc1cc2cc(OC)c(OC)cc2[nH]c1=O (stereo not drawn) the results were D3 antag -7, TDP1 cell CPT inconclusive, DT40 TDP1 no CPT 18µM*, IL-1B inflam inh inconclusive, ClpP mod inconclusive and DRD3 agonist -5.
For Cc1cc2nc(-c3ccco3)c(CC(C)(C)C)n2c(C)c1Br the results were D3 antag 0, TDP1 cell CPT 23µM*, DT40 TDP1 no CPT 23µM*, IL-1B inflam inh -7, ClpP mod -4% and DRD3 agonist 1.
For COc1ccccc1OCCCn1c(C2CC(=O)N(c3ccccc3Cl)C2)nc2ccccc21 (stereo not drawn) the results were TDP1 cell CPT 13µM*, DT40 TDP1 no CPT 6.5µM*, ClpP mod 0% and DRD3 agonist -4.
For CCOc1cc2nc(-c3ccc(OC)c(OC)c3)nc(N3CCOCC3)c2cc1OC the results were D3 antag 3, TDP1 cell CPT 21µM*, DT40 TDP1 no CPT inconclusive, IL-1B inflam inh -30, ClpP mod inconclusive and DRD3 agonist -4.
Screening COc1cc2c(cc1OC)/C(=C/C(C)=O)OC2 returned D3 antag 2, TDP1 cell CPT -6%, DT40 TDP1 no CPT -2%, IL-1B inflam inh 19, ClpP mod -3% and DRD3 agonist 2.
`CC(/C=N/Nc1nncc(=O)[nH]1)=C\c1ccccc1` gave D3 antag -2, TDP1 cell CPT 23%, DT40 TDP1 no CPT 2%, IL-1B inflam inh -1, ClpP mod -2% and DRD3 agonist 1.
For COC(=O)[C@@]12CCCN1[C@H](c1ccc(-c3cccc(Cl)c3)c(OC)c1)[C@H]1C(=O)N(C)C(=O)[C@H]12 the results were D3 antag -3, TDP1 cell CPT 15µM*, DT40 TDP1 no CPT 16µM*, IL-1B inflam inh -8, ClpP mod 2% and DRD3 agonist 4.
Screening CCc1cc(C(c2cccc(OC)c2)N2CCOCC2)c(NC(=O)c2ccccc2)s1 (stereo not drawn) returned D3 antag 9, TDP1 cell CPT inconclusive, DT40 TDP1 no CPT 15µM*, IL-1B inflam inh inconclusive, ClpP mod inconclusive and DRD3 agonist 0.
Screening NC(N)=N/N=C/c1cccc([N+](=O)[O-])c1O returned D3 antag -15, TDP1 cell CPT 11%, DT40 TDP1 no CPT -5%, IL-1B inflam inh 0 and DRD3 agonist -14.
For Cc1c(C(=O)NCc2ccc3c(c2)OCO3)sc(=O)n1Cc1ccc(S(=O)(=O)N(C)C)cc1 the results were D3 antag 32, TDP1 cell CPT inconclusive, DT40 TDP1 no CPT 16µM*, IL-1B inflam inh -25, ClpP mod -7% and DRD3 agonist -5.
Screening CCOC(=O)Cc1csc(SCC(=O)c2c(N)n(CC(C)C)c(=O)n(C)c2=O)n1 returned D3 antag 36, TDP1 cell CPT 9.2µM*, DT40 TDP1 no CPT 10µM*, IL-1B inflam inh 11, ClpP mod -4% and DRD3 agonist -2.
`Cc1ccc(CN(c2ccc(C(=O)Nc3ccc4c(c3)OCO4)cc2)S(C)(=O)=O)cc1` gave D3 antag -12, TDP1 cell CPT 1%, DT40 TDP1 no CPT 9%, IL-1B inflam inh -4, ClpP mod -1% and DRD3 agonist 6.
`COc1ccc(NC(=O)c2cccc3c(Br)cccc23)cc1` gave D3 antag 6, TDP1 cell CPT inconclusive, DT40 TDP1 no CPT inconclusive, IL-1B inflam inh 20, ClpP mod -1% and DRD3 agonist -6.
Screening C(=NNC1=NCCN1)c1ccnc2ccccc12 returned D3 antag 13, TDP1 cell CPT -4%, DT40 TDP1 no CPT inconclusive, IL-1B inflam inh -103*, ClpP mod 2% and DRD3 agonist 0.
